Measurements published in PubChem BioAssay (EPA / NIEHS).
Active and inactive are the calls of the source. The calls were made as follows: active = hit-call score of the fitted dose curve at least 0.9, where 1 is the maximum; inactive = score below 0.9.

What follows are molecules tested against Myc proto-oncogene protein (Homo sapiens) (UniProt P01106) (assay: ATG_Myc_CIS: Attagene CIS-FACTORIAL HepG2 Assay for human Myelocytomatosis (Myc) Proto-Oncogene Transcription Factor (AID 2282990)). Conditions: HepG2, Attagene cis-reporter transcription factor activity; actives raise or lower the signal.
Chain of Myc proto-oncogene protein (Homo sapiens) (P01106 whole entry, looked up): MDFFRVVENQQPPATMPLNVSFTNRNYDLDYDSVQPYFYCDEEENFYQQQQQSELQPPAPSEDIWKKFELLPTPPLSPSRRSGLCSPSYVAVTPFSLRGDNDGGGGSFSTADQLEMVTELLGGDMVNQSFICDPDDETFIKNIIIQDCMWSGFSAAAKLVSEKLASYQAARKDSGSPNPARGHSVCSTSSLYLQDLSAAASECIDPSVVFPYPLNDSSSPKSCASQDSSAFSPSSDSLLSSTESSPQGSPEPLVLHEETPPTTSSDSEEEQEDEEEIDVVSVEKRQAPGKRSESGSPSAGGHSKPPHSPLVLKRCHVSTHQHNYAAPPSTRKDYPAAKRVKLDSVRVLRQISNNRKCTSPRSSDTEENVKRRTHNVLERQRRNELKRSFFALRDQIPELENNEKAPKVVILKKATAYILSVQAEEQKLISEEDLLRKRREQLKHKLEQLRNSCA
Description: ATG_CIS is a cell-based, multiplexed-readout assay that uses HepG2, a human liver cell line, with measurements taken at 24 hours after chemical dosing in a 24-well plate.ATG_Myc_CIS is one of 52 assay component(s) measured or calculated from the ATG_CIS assay. It is designed to make measurements of mRNA induction, a form of inducible reporter, as detected with fluorescence intensity signals by Reverse transcription polymerase chain reaction (RT-PCR) and Capillary electrophoresis technology.Data from the assay component ATG_Myc_CIS was analyzed into 1 assay endpoint. This assay endpoint, ATG_Myc_CIS, was analyzed with bidirectional fitting relative to DMSO as the negative control and baseline of activity. Using a type of inducible reporter, measures of mRNA for gain or loss-of-signal activity can be used to understand the reporter gene at the transcription factor-level as they relate to the gene MYC. Furthermore, this assay endpoint can be referred to as a primary readout, because this assay has produced multiple assay endpoints where this one serves a reporter gene function. To generalize the intended target to other relatable targets, this assay endpoint is annotated to the dna binding intended target family, where the subfamily is basic helix-loop-helix leucine zipper.
Human liver HepG2 cells are transiently transfected with multiple reporter transcription units (MRTUs) in 6-well plates using FuGene 6 reagent (Roche; 3 ml FuGene/1 mg DNA). The MRTU constructs are regulated by a cis-regulating element (promoter). […] A major difference between the CIS and TRANS system is that in CIS activities of endogenous TFs are measured, whereas the TRANS assay evaluates changes in activities of exogenous, chimeric NR-Gal4 proteins. […] At the end of 24 hour incubation, total RNA was isolated using TriZol reagent (Invitrogen). The isolated RNA is then reverse-transcribed using oligo(dT) primer and Mo-MLV reverse transcriptase (Invitrogen) with DNAse I (Ambion) treatment for 30 min. The one-tenth of the produced cDNA was amplified by PCR using Taq DNA polymerase (Invitrogen) and two reporter sequence-specific primers. The PCR products were fluorescently labeled by primer extension with 6-arboxyfluorescein (6-FAM) 5'-labeled reporter sequence-specific primer (2 min at 95 C, 20 s at 68 C and 10 min at 72 C) and these products were digested with 5U of HpaI (New England Biolabs) for 2h at 37 C. The fragments were purified using Qiaquick PCR columns (Qiagen), analyzed on an ABI 3130xL genetic analyzer (Applied Biosystems) with peak positions identified by using a set of X-rhodamine (ROX)-labeled MapMarker1000 molecular weight standards (BioVentures). The raw capillary electrophoresis data was processed using Attagraph software (Attagene).
`C[Si](C)(C)C(F)(F)C(F)(F)C(F)(F)F` was tested, and the outcome was “inactive”. `O=C(O)c1cccc(C[C@@H]2COc3ccc(OCc4nc5cc(F)ccc5s4)cc3[C@@H]2O)c1` was tested, and the outcome was “inactive”. For `CC[C@H](C)C(=O)O[C@H]1C[C@H](O)C=C2C=C[C@H](C)[C@H](CC[C@@H](O)C[C@@H](O)CC(=O)O)[C@H]21`, the outcome was “inactive”. In the case of `Cc1ncc([C@@H](CCCCCCc2ccc3c(n2)NCCC3)CC(=O)O)cn1`, the outcome is reported as “inactive”. In the case of `O=C(O)c1ccc2c(c1)nc(C(=O)NC1CCN(C3CC3)CC1)n2Cc1cc(-c2ccc(Cl)s2)on1`, the outcome is reported as “inactive”. With `CCCCCCOC(=O)CC(CC(=O)OCCCCCC)(OC(=O)CCC)C(=O)OCCCCCC` the outcome was “inactive”. With `CCc1cccc(CC)c1N` the outcome was “inactive”. With `c1ccc2c(c1)-c1cccc3c1c-2cc1ccccc13` the outcome was “inactive”. `Cc1nccn1-c1ccc(Sc2cccc(C3(C(N)=O)CCOCC3)c2)cc1` was tested, and the AC50 was 2850 nM (active). `CC(=O)c1ccccc1` was tested, and the outcome was “inactive”. For `O=C(O)[C@H](O)[C@@H](O)C(=O)O`, the outcome was “inactive”. `COc1cc2c(c(OC)c1OC)-c1ccc(OC)c(=O)cc1[C@@H](NC(C)=O)CC2` was tested, and the outcome was “inactive”. With `COS(C)(=O)=O` the outcome was “inactive”. With `COc1cc(C(C)C)c2c(c1)S(=O)(=O)N(COc1cc(=O)n3cccc(OCCN4CCCCC4)c3n1)C2=O` the AC50 was 2750 nM (active). With `O=c1[nH]cnc2c1ncn2[C@H]1CC[C@@H](CO)O1` the outcome was “inactive”. `OCCNCCO` was tested, and the outcome was “inactive”. With `O=S(=O)(O)CCC(F)(F)C(F)(F)C(F)(F)C(F)(F)C(F)(F)C(F)(F)F` the outcome was “inactive”. With `NC(=O)N1c2ccccc2C=Cc2ccccc21` the outcome was “inactive”. With `OC[C@H]1O[C@@](CO)(O[C@H]2O[C@H](CO)[C@@H](O)[C@H](O)[C@H]2O)[C@@H](O)[C@@H]1O` the outcome was “inactive”. With `OC(O)(C(F)C(O)(O)C(F)(F)F)C(F)(F)F` the outcome was “inactive”. For `OC(Cn1cncn1)(Cn1cncn1)c1ccc(F)cc1F`, the outcome was “inactive”. For `c1ccc2cc3ccccc3cc2c1`, the outcome was “inactive”. `C[C@@H](Oc1ccc(CNC(=O)c2cccnc2Oc2ccc3c(c2)OCO3)c(F)c1)C(=O)O` was tested, and the outcome was “inactive”. `CC(C)CCCCCCOC(=O)C1CCCCC1C(=O)OCCCCCCC(C)C` (stereo not given) was tested, and the outcome was “inactive”. `CCCOc1ccc(S(=O)(=O)N2CCN(CC)CC2)cc1-c1nc2c(CC)n(Cc3ccccn3)nc2c(=O)[nH]1` was tested, and the outcome was “inactive”. `CCCCCCCCN(C)C` was tested, and the outcome was “inactive”. With `OC(CCl)CCl` the outcome was “inactive”. In the case of `OCC(CO)(CO)CO`, the outcome is reported as “inactive”. For `NC(=O)NN=Cc1ccc([N+](=O)[O-])o1`, the outcome was “inactive”. With `CCn1nc(C)c2c1C(=O)NCC(c1ccc(O)cc1)=N2` the outcome was “inactive”. In the case of `Cn1c(=O)c2[nH]cnc2n(C)c1=O`, the outcome is reported as “inactive”. In the case of `OCc1c[nH]c2ccccc12`, the outcome is reported as “inactive”. For `OCCC(F)(F)C(F)(F)C(F)(F)C(F)(F)F`, the outcome was “inactive”. With `CCCCCCCCCC` the outcome was “inactive”. `CC(C)C(=O)Nc1ccc([N+](=O)[O-])c(C(F)(F)F)c1` was tested, and the outcome was “inactive”. With `Cc1ccc(S(=O)(=O)NC(=O)NN2CCCCCC2)cc1` the outcome was “inactive”. For `CCCC(CCC)C(=O)O`, the outcome was “inactive”. `FC(F)(F)C(F)(F)C(F)(F)C(F)(F)C(F)(F)C(F)(F)I` was tested, and the outcome was “inactive”. `c1ccc(C(O[C@@H]2CCCN(CCc3ccc4c(c3)OCO4)C2)c2ccccc2)cc1` was tested, and the outcome was “inactive”. `CC(C)c1nnc2ccc(-c3ocnc3-c3cc(F)ccc3F)cn12` was tested, and the outcome was “inactive”.
